# The OligoGym collection
# Molecular target: CNGB1
# Experiment: pooled miR-30 sensor sort-seq; sequence = guide strand
# Conditions: shRNA
# Also: reference of the scale not given here.
row,Sequence,sensor-assay potency score (higher = more potent)
1,TTCTTGCACACATAGTCGTTGG,-0.837
2,TAAGCTGGAACCACCTCTGTAC,0.05
3,TCTTTCTCCTCTTCAATCCGGG,-0.237
4,TTGTAGTTCACGTCGATGGCGA,-0.201
5,TACATCAGGTTGGTCAGCGGGT,-0.543
6,TTTGCTAACGATGTTGTAGTTC,0.184
7,TTCATGTACTTCACCGTGCTGT,0.284
8,TTTCTCTGTCCGCTCCTTGAAG,-0.823
9,TTGGGTTCATCTGTGCACCCTG,0.488
10,TGCGGTAGTAGGTCTGTCCGGC,0.228
11,TCGCATGTCCTTTTTGTCCGTA,-0.378
12,TTGACGTCTTGCGAGCTCTTGG,-0.581
13,TTTCTTCCGGAGTAACTTCTGA,-0.522
14,TGGGCTGGTACTGACATCCTGG,-0.698
